From PubChem BioAssay AID623911 (Vanderbilt High Throughput Screening Facility, 2012)
Among all 2,100 compounds or so, about 770 (37%) were called active. Some of the results follow. Unmarked numbers belong to inactive results.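 How the source made its calls: active means by-eye trace score of 1 for enhancers or -1 for inhibitors, so actives lie on both sides (some results past the limit were not filed as active); inactive means score 0, or 3 fluorescent, or 4 baseline rise.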

Target: G protein-activated inward rectifier potassium channel 2 (Homo sapiens) + G protein-activated inward rectifier potassium channel 1 (Homo sapiens) (UniProt P48051+P48549)
Sequence (P48051 whole entry, looked up): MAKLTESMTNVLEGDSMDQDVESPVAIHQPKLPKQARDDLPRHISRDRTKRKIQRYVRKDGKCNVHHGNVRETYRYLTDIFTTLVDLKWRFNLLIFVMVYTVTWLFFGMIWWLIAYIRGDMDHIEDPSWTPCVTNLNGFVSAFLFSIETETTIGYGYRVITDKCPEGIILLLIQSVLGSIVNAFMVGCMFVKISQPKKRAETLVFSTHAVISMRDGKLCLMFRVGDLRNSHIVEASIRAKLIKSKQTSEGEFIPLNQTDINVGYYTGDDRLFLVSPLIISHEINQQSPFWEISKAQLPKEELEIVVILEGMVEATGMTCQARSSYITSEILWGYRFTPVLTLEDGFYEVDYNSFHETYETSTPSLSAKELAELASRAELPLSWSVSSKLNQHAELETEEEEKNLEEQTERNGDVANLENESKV
Sequence (P48549 whole entry, looked up): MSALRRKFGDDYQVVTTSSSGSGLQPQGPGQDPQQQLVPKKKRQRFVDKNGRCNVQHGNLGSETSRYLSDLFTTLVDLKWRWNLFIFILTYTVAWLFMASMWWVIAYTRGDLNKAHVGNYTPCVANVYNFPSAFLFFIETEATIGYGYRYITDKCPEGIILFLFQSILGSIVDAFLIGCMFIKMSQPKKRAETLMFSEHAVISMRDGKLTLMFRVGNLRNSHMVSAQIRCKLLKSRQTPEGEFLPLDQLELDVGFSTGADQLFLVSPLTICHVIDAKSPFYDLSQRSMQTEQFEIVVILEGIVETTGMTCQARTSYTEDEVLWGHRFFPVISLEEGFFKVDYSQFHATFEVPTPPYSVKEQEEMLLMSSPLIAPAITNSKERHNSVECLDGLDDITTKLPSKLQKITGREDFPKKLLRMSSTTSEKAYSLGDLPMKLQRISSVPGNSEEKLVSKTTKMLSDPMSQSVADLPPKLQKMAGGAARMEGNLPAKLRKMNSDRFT
Test: GIRK1/2 thallium flux modulators, retest, confirmation, cell-based, HEK293 rmGlu8/hGIRK1/2, FluoZin-2 (AID 623911)
Details: HEK293 rmGlu8/hGIRK1/2, thallium flux FluoZin-2; actives lie on both sides; glutamate co-added at its EC20 level

Row | SMILES | manual score
1 | O=C(CCc1nc(-c2ccccc2F)no1)NCCN1CCN(Cc2ccccc2)CC1 | 0
2 | CCOC(=O)c1cc(NC(=O)SCC(=O)O)c(C)nc1C | 0
3 | S=c1[nH]nc(CSCc2ccc(Cl)cc2Cl)n1-c1ccccc1 | 0
4 | Cc1ccc(NC(=O)COC(=O)/C=C/c2ccco2)cc1S(=O)(=O)N(C)C | 1 (active)
5 | CCOC(=O)c1c2n(c3c(NCc4ccccc4)ncnc13)CCCC2 | -1 (active)
6 | Cc1c(NC(=S)NC(NC(=O)CC(C)C)C(Cl)(Cl)Cl)c(=O)n(-c2ccccc2)n1C (stereo not drawn) | 0
7 | CCOc1ccc(-c2nnc(NC(=O)c3ccc(OCC(C)C)c(OC)c3)o2)cc1 | 1 (active)
8 | Cc1cccc(NC(=O)COc2ccc(Br)cc2/C=N/O)c1 | 0
9 | COc1ccc(C(=O)NNC(=S)NC(=O)c2ccco2)cc1 | 1 (active)
10 | COc1cc(C)nc(N(Cc2ccccc2)S(=O)(=O)c2ccccc2)n1 | -1 (active)
11 | Cn1c(=O)c(NCCO)c2c3c(cccc31)C(=O)c1ccccc1-2 | 3
12 | CC(C)N=c1scc(-c2cccs2)n1/N=C/c1ccc(O)c(O)c1O | 0
13 | COc1ccccc1Nc1ccc(Nc2ccccc2OC)nn1 | 1 (active)
14 | O=C(Nc1ccc(Br)cc1)C1CCC(=O)N1Cc1ccccc1Cl (stereo not drawn) | 0
15 | O=c1c2cc(Cl)ccc2[nH]c(=S)n1Cc1cccs1 | 0
16 | O=S(=O)(Cc1ccccc1)N1CCc2ccccc21 | 3
17 | COCCCN(C(=S)Nc1cccc(Cl)c1)C(C)c1ccncc1 (stereo not drawn) | 0
18 | CC(C)(C)C1CCc2c(C(=O)N/N=C/c3cccs3)csc2C1 (stereo not drawn) | 0
19 | CCCCn1c(NC(=O)c2ccccc2Cl)c(C#N)c2nc3ccccc3nc21 | -0.5
20 | O=C(COc1c(Br)cc(Br)c2cccnc12)N1CCc2ccccc2C1 | 0
21 | CCCCNC(=S)NC(=O)c1ccc(Cl)cc1Cl | 1 (active)
22 | CN(C)S(=O)(=O)c1cccc(NC(=O)Cc2ccc(Cl)cc2)c1 | 1 (active)
23 | Cc1ccc(C)c(NC(=S)NNC(=O)c2csc3c2CCC(C)C3)c1 (stereo not drawn) | 1 (active)
24 | Cc1ccc2nsnc2c1NC(=S)NC(=O)c1ccco1 | 1 (active)
25 | Cc1ccc(C(=O)NC(=S)Nc2ccccc2C(F)(F)F)cc1C | 0
26 | CC(C)c1nc(N2CCOCC2)c(C#N)c2c1CCCC2 | 0

Row | SMILES | manual score
27 | C=C(C)CNC(=S)Nc1nc2c(cc1C(=O)OCC)CCCC2 | 1 (active)
28 | Cc1ccccc1C(=O)Nc1ccccc1C(=O)N/N=C\c1ccco1 | 1 (active)
29 | Cc1ccc2cccc(NC(=S)NC(=O)c3ccnn3C)c2n1 | 0
30 | Cc1ccc(-c2csc3nc[nH]c(=S)c23)cc1C | 1 (active)
31 | CNC(=S)N/N=C/c1ccc(C(C)C)cc1 | 0
32 | O=C(CSCc1ccccc1)N=Nc1c(O)[nH]c2ccccc12 | 0
33 | COC(=O)c1cc(OC)c(OC)cc1NC(=O)Nc1ccc(OC)cc1OC | 0
34 | COc1ccccc1-c1ccc(NC2CCCC2)nn1 | 0
35 | CCCCn1c(=N)n(CC(O)COc2cccc(C)c2)c2ccccc21 (stereo not drawn) | -1 (active)
36 | Cc1ccc(C)n1-c1ccc(-c2nnco2)cc1 | 0
37 | CCCCCCCCc1nc(=S)[nH][nH]1 | 0.5
38 | CCCn1c(=N)c(C(=O)NCc2ccc3c(c2)OCO3)cc2c(=O)n3cccc(C)c3nc21 | -1 (active)
39 | Cc1ccc(NC(=S)N=Nc2c(O)n(C)c3ccc(S(=O)(=O)N4CCOCC4)cc23)cc1 | 0
40 | C=CCOc1ccc(/C(O)=C2/C(=O)C(=O)N(CCCN3CCOCC3)C2c2ccccc2)cc1 (stereo not drawn) | 0
41 | O=C(c1ccco1)N1CCN(C(=O)c2cnn3c2NC(c2cccs2)CC3C(F)(F)F)CC1 (stereo not drawn) | 0
42 | CCOc1cc2[nH]c(=S)n(C(C)C)c(=O)c2cc1OCC | 1 (active)
43 | C/C(=N\NC(=S)Nc1cccc(C)c1)c1cccc(N)c1 | 0
44 | COc1ccc(S(=O)(=O)NCCCCCC(=O)NCCCN2CCOCC2)cc1 | 0
45 | CCCCn1nnc(NC(=S)NC(=O)c2ccc(-c3cccc(Cl)c3Cl)o2)n1 | 0.5
46 | CCCn1c(=O)c2ccccc2n2c(SCC(=O)N3CCc4ccccc4C3)nnc12 | -1 (active)
47 | Cc1cc2c(cc1C)C(=O)NC(C)(C)C2 | 0
48 | CCOC(=O)C1=C(c2ccccc2)NC(SC)=C(C#N)C1c1ccco1 (stereo not drawn) | 0
49 | C=CCn1c(=O)c2c(C)c(C)sc2n2c(Nc3ccc(OC)cc3)nnc12 | -0.5
50 | CCC1(C)Cc2c(sc3[nH]c(=S)n(Cc4ccccc4)c(=O)c23)CO1 (stereo not drawn) | 1 (active)
51 | Fc1ccccc1NC(=S)N/N=C/c1ccccc1Br | 0
52 | CN(C)CCCNC(=O)c1ccc(-c2nc(-c3ccc(Cl)cc3)cs2)cc1 | 0

Row | SMILES | manual score
53 | CC(C)CCOP(=O)(c1ccc(N(C)C)cc1)C(O)c1ccccn1 (stereo not drawn) | 0
54 | Cc1[nH]n(-c2ccc(Cl)cc2)c(=O)c1/C=N/c1nnc(-c2ccccc2)s1 | 1 (active)
55 | COC(=O)c1cc2sccc2n1CC(=O)N1CCCc2ccccc21 | -1 (active)
56 | CC(C)n1c(O)c(N=Nc2ccccn2)c2ccccc21 | 0
57 | Cc1cccc(C(=O)CC(=O)c2cc(Cl)ccc2O)c1 | 0.5
58 | Cc1cc(C)n(CC(=O)O)n1 | 0
59 | CCCOC(=O)NC(CC)COC(=O)Nc1cccc(C)c1C (stereo not drawn) | 0
60 | NC(=O)SCC(=O)Nc1cccc(Cl)c1 | 1 (active)
61 | CC1(C)Cc2cccc(OCC(=O)Nc3ccccc3N3CCOCC3)c2O1 | -0.5
62 | Cc1cc(C)c2nc(SCC(=O)NCCC3=CCCCC3)cc(C)c2c1 | 1 (active)
63 | CCOC(=O)c1c(NC(=S)Nc2ccccc2)sc2c1CCCCC2 | 0
64 | CCCOC(=O)c1ccc(-c2c(C)noc2-c2ccc(OC)cc2O)o1 | 0
65 | N#CCN1C(=S)N=C(Nc2cccc(Cl)c2)C12CCCCC2 | 0.5
66 | CCN(CC)C(=O)CSc1nnc(NC(=O)CCc2ccccc2)s1 | 0
67 | Oc1c(C=NCc2ccncc2)sc2ccccc12 | 1 (active)
68 | COc1ccc(-c2nnc(NC(=O)c3ccc(S(=O)(=O)N4COCC4(C)C)cc3)o2)cc1 | 1 (active)
69 | CN1CCN(C(=O)Nc2cccc3ccccc23)CC1 | 0
70 | COc1ccccc1OCC(=O)Nc1sc2c(c1C(=O)NCC1CCCO1)CCC2 (stereo not drawn) | 0
71 | CC(C)C1Cc2c(sc3[nH]c(=S)n(Cc4ccccc4)c(=O)c23)CO1 (stereo not drawn) | 1 (active)
72 | O=C(Nc1nc2ccccc2s1)c1cc(-c2ccccc2)nn1-c1ccccc1 | 0
73 | CC(C)CNC(=S)NC(=O)c1ccc([N+](=O)[O-])cc1 | 1 (active)
74 | CCNC(=S)N/N=C1\CCCCc2ccccc21 | 4
75 | Cn1c(SCC(=O)c2cc3ccccc3o2)nnc1-c1ccccc1 | 0
76 | c1ccc2c(c1)oc1c(N3CCN(Cc4ccc5c(c4)OCO5)CC3)ncnc12 | -1 (active)
77 | COC(=O)c1ccc(NC(=S)NC(=O)c2cc(-c3ccccc3)nc3ccccc23)cc1 | 0
78 | CCCCn1c(-c2ccc(Cl)cc2)nc2c(=O)n(C)c(=O)[nH]c21 | 0

Row | SMILES | manual score
79 | CCN(CC)C(=O)CSc1nc2ccccc2c(=O)n1-c1ccccc1OC | 0
80 | O=C(CSc1cccc2cccc(Cl)c12)NCc1cccs1 | 0
81 | CCOC(=O)N1CCN(C(=O)c2oc3ccc(S(=O)(=O)N4CC(C)CC(C)C4)cc3c2C)CC1 (stereo not drawn) | -1 (active)
82 | CCC1CCCCN1C(=O)c1cc2cc(Br)ccc2oc1=O (stereo not drawn) | 0
83 | CSC1=NSC2=NC(=O)/C(=C/c3coc4ccccc4c3=O)C(=N)N12 | 3
84 | Cc1ccc(-n2[nH]c(C)c(/C=N/c3ccccn3)c2=O)cc1 | 0
85 | CCCCOc1cccc(OCCCC)c1C(=O)Nc1cc(C)on1 | -1 (active)
86 | COc1cc(/C=C(\C#N)C(=O)Nc2cccnc2)ccc1OC(C)C | 0
87 | O=C(NC(=S)NCCC1=CCCCC1)c1cncc(Br)c1 | 0
88 | Cc1cc(NC(=O)CSc2nc3ccccc3c(=O)n2Cc2ccccc2)no1 | 0
89 | CC(C)OCCCNC(=O)c1cccc(NC(=O)c2ccccc2)c1 | 0
90 | Cn1c(-c2sc3ccccc3c2Cl)n[nH]c1=S | 0
91 | N#Cc1nc(Cc2ccccc2)oc1NCCc1ccccc1 | -0.5
92 | CSc1ccccc1C(=O)Nc1cccc(C(C)=O)c1 | 0
93 | CC12CCC(C(=O)N(CSC(=S)N/N=C\c3ccccc3Cl)C1=O)C2(C)C (stereo not drawn) | 0.5
94 | Cc1ccccc1NC1=C(Cl)C(=O)OC1OC(=O)c1ccco1 (stereo not drawn) | 0
95 | O=C(NC(=S)Nc1ccccc1N1CCOCC1)c1cccs1 | 0
96 | Cc1ccc(C(=O)N/N=C(/CC(=O)c2cccs2)C(F)(F)F)cc1 | 1 (active)
97 | O=c1c2ccccc2[nH]c(=S)n1C1CCCCC1 | 0
98 | CNC(=S)N1CCN(c2ccc(OC)cc2)CC1 | 0
99 | Clc1ccc2c(c1)-c1nnc(Br)n1-c1ccccc1S2 | -1 (active)
100 | COC(=O)C1=C(C)NC(=O)/C1=C\c1ccco1 | 0
101 | COC(=O)c1sc(NC(=S)NC(=O)c2cccc(C)c2)nc1C | 0
102 | O=c1c2ccc(Cl)cc2nc(-c2cccc(C(F)(F)F)c2)n1O | 1 (active)
103 | COc1ccc(S(=O)(=O)NCCC(=O)NC2CCCCCCC2)cc1 | 0
